From article PMC12431657, “Discovery and mechanistic insights of dibenzoylmethane as a broad spectrum inhibitor of coronavirus” (PLOS Pathogens, 2025)
Where a name gives a salt, the structure may show the parent alone. Read-outs that look alike come from different tables or passages of the source. Screen size: about 3,300 compounds; about 60 (2%) showed an effect of 50% or more. What follows is part of a selection rich in strong results, with near analogues and random picks from the rest. Bridge positions count the residues as written; N and C are the ends. Square brackets hold non-standard residues; d marks the D form. Peptide text beside a SMILES is read from it. * marks the point of attachment. Ileψ(thiazoline)Cys = CC[C@H](C)[C@H](N)C1=N[C@H](C(=O)*)CS1; NMePhe(4-NMe2) = CN[C@@H](Cc1ccc(N(C)C)cc1)C(=O)O; Pip(4-oxo) = O=C1CCN[C@H](C(=O)O)C1; Picolinoyl(3-OH) = O=C(c1ncccc1O)*; Phg = N[C@H](C(=O)O)c1ccccc1; dOrn = NCCC[C@@H](N)C(=O)O; dAbu = CC[C@@H](N)C(=O)O

Tested on: HCoV-OC43
Parameters: species or system RD; HTS, protection from HCoV-OC43 induced cell death, luminescent cell viability (CellCounting-Lite 2.0), inhibition rate
Settings: 24 h post infection, 1 h compound pre-incubation, 10 µM, inhibitor

Row | SMILES | OC43 Inhibition rate (OC43 Inhibition rate, 24 h) | OC43 Inhibition rate
1 | C[C@H](CCC(=O)NCC(=O)O)[C@H]1CC[C@H]2[C@@H]3CC[C@@H]4C[C@H](O)CC[C@]4(C)[C@H]3C[C@H](O)[C@]12C [Glycodeoxycholic acid (monohydrate)] | -0.8% | –
2 | CCCCCCCC/C=C\CCCCCCCCCCCCCC(=O)O [Nervonic acid] | – | -2.1%
3 | CC(=O)N[C@H](C(=O)O)C(C)C [Acetylvaline] | – | -0.2%
4 | COc1ccc2c(c1OC)CN(C)c1c-2ccc2cc3c(cc12)OCO3 [Dihydrochelerythrine] | – | 1.4%
5 | O=c1cc(-c2ccccc2)oc2ccccc12 [Flavone] | – | 0.3%
6 | O=c1cc(-c2ccccc2)oc2c(O)c(O)ccc12 [7,8-Dihydroxyflavone] | – | 0.2%
7 | O=c1cc(-c2ccccc2)oc2c1ccc1ccccc12 [Alpha-Naphthoflavone] | – | 65.1%
8 | CC(C)=CCC[C@](C)(O[C@@H]1O[C@H](CO)[C@@H](O)[C@H](O)[C@H]1O)[C@H]1CC[C@]2(C)[C@@H]1[C@H](O)C[C@@H]1[C@@]3(C)CC[C@H](O)C(C)(C)[C@@H]3[C@@H](O[C@@H]3O[C@H](CO)[C@@H](O)[C@H](O)[C@H]3O[C@@H]3OC[C@@H](O)[C@H](O)[C@H]3O)C[C@]12C [Notoginsenoside R1] | – | 0.5%
9 | N[C@@H](Cc1c[nH]cn1)C(=O)O [L-Histidine (hydrochloride hydrate)] | 2.4% | –
10 | CC[C@H]1NC(=O)[C@@H](NC(=O)c2ncccc2O)[C@@H](C)OC(=O)[C@H](c2ccccc2)NC(=O)[C@@H]2CC(=O)CCN2C(=O)[C@H](Cc2ccc(N(C)C)cc2)N(C)C(=O)[C@@H]2CCCN2C1=O [Pristinamycin IA] ({Picolinoyl(3-OH)}-T[dAbu]P[NMePhe(4-NMe2)][Pip(4-oxo)][Phg]; ester 1-C) | – | 1.7%
11 | NCCCCNCCCN [Spermidine] | -0.8% | –
12 | COc1cc(O)cc2oc(-c3ccc(O)c(O)c3)c(O)c(=O)c12 [Azaleatin] | – | 7.4%
13 | O=c1c2c3c(ccc2cc2n1CCc1cc4c(cc1-2)OCO4)OCO3 [8-Oxocoptisine] | – | -0.2%
14 | COc1ccc2cc3n(c(=O)c2c1OC)CCc1cc2c(cc1-3)OCO2 [Oxyberberine] | – | 58.7%
15 | COc1cc2c(cc1OC)-c1cc3ccc4c(c3c(=O)n1CC2)OCO4 [8-Oxoepiberberine] | – | 10.1%
16 | OC[C@H]1O[C@@H](Oc2cc(/C=C/c3cc(O)cc(O)c3)ccc2O)[C@H](O)[C@@H](O)[C@@H]1O [Piceatannol 3'-O-glucoside] | – | 2%
17 | CC(C)=CCC12Oc3cc(O)ccc3C1(O)Oc1cc(O)c([C@H]3C=C(C)C[C@@H](c4ccc(O)cc4O)[C@@H]3C(=O)c3ccc(O)cc3O)c(O)c1C2=O (stereo partly shown) [Sanggenon D] | – | 42.1%
18 | CC(C)(O)[C@@H]1CC[C@](C)([C@H]2[C@@H](O)C[C@@]3(C)[C@@H]4C[C@H](O)[C@H]5C(C)(C)[C@@H](O)CC[C@@]56C[C@@]46CC[C@]23C)O1 [Cycloastragenol] | – | 0.7%
19 | CN[C@@H](C)[C@H]1[C@H](O)C[C@@]2(C)[C@@H]3CC[C@H]4C(C)(C)[C@@H](NC)CC[C@@]45C[C@@]35CC[C@]12C [Cyclovirobuxine D] | – | 109.3%
20 | CC(C)(O)[C@H]1CC[C@@](C)([C@H]2[C@@H](O)C[C@@]3(C)[C@@H]4C[C@H](O)[C@H]5C(C)(C)[C@@H](O)CC[C@@]56C[C@@]46CC[C@]23C)O1 [Cyclogalegenin] | – | 8.4%
21 | NCC(O)c1ccccc1 (stereo not shown) [2-Amino-1-phenylethanol] | – | 0%
22 | O=C(O)c1ccc(O)cc1 [4-Hydroxybenzoic acid] | – | 0.1%

Row | SMILES | OC43 Inhibition rate (OC43 Inhibition rate, 24 h) | OC43 Inhibition rate
23 | C[C@@H](O)CO [(R)-(-)-1,2-Propanediol] | – | -0.2%
24 | COc1cc(CNC(=O)CCCC/C=C/C(C)C)ccc1O[C@@H]1O[C@H](CO)[C@@H](O)[C@H](O)[C@H]1O [Capsaicin β-D-glucopyranoside] | – | 0.3%
25 | CC1=CC(=O)[C@@H]2C[C@H]1C2(C)C [Verbenone] | – | -0.2%
26 | C=C1[C@@H](O)[C@]2(O)OC[C@]34[C@H]2[C@@]2(C)[C@H](O)C(=O)C=C(C)[C@@H]2C[C@H]3OC(=O)[C@H](O)[C@@]14O [Eurycomanone] | – | 54.5%
27 | O=C(O)c1ccncc1 [Isonicotinic acid] | – | -0.2%
28 | O=C(O)C(CO)c1ccccc1 (stereo not shown) [Tropic acid] | – | 0.5%
29 | CCC(C)(C)C(=O)O[C@H]1C[C@@H](C)C=C2C=C[C@H](C)[C@H](CC[C@@H](O)C[C@@H](O)CC(=O)O)[C@H]21 [Simvastatin acid (ammonium)] | – | 5%
30 | CC(C)[C@@H]1NC(=O)CNC(=O)[C@H](C)NC(=O)[C@H](Cc2c[nH]c3ccccc23)NC(=O)[C@H](C)NC1=O [Segetalin B] (cyclo(AGVAW)) | – | -0.5%
31 | CCCCCCCCCC(=O)N[C@@H](Cc1c[nH]c2ccccc12)C(=O)N[C@H](CC(N)=O)C(=O)N[C@@H](CC(=O)O)C(=O)N[C@@H]1C(=O)NCC(=O)N[C@@H](CCCN)C(=O)N[C@@H](CC(=O)O)C(=O)N[C@H](C)C(=O)N[C@@H](CC(=O)O)C(=O)NCC(=O)N[C@H](CO)C(=O)N[C@@H]([C@H](C)CC(=O)O)C(=O)N[C@@H](CC(=O)c2ccccc2N)C(=O)O[C@@H]1C [Daptomycin] | – | 62.7%
32 | CC[C@H](C)[C@H](N)C1=N[C@H](C(=O)N[C@@H](CC(C)C)C(=O)N[C@H](CCC(=O)O)C(=O)N[C@H](C(=O)N[C@H]2CCCCNC(=O)[C@H](CC(N)=O)NC(=O)[C@@H](CC(=O)O)NC(=O)[C@H](Cc3cnc[nH]3)NC(=O)[C@@H](Cc3ccccc3)NC(=O)[C@H]([C@@H](C)CC)NC(=O)[C@@H](CCCN)NC2=O)[C@@H](C)CC)CS1 [Bacitracin] ({Ileψ(thiazoline)Cys}-L[dE]IK[dOrn]I[dF]H[dD]N; lactam 4-C) | – | -0.3%
33 | CN1C[C@@H]2C[C@H](C1)c1cccc(=O)n1C2 [N-Methylcytisine] | – | -2.8%
34 | C=C1CCOC1=O [Tulipalin A] | – | 28.2%
35 | Oc1ccc2ccc3cccc4ccc1c2c34 [1-Hydroxypyrene] | – | 16.8%
36 | CC1(C)[C@@H](O)CC[C@]2(C)[C@H]3CC=C4[C@@H]5C[C@@]6(C)C[C@H](OC6=O)[C@]5(C)CC[C@@]4(C)[C@]3(C)CC[C@@H]12 [Wilforlide A] | – | 0.1%
37 | O=C(N[C@@H](Cc1ccccc1)C(=O)N[C@H](CO)Cc1ccccc1)c1ccccc1 [Aurantiamide] | – | 1%
38 | COc1c(CC=C(C)C)c(O)cc2oc(=O)c(-c3ccc(O)cc3O)cc12 [Glycycoumarin] | – | 0.9%
39 | COc1c(CC=C(C)C)c(O)cc2oc(=O)c3c4ccc(O)cc4oc3c12 [Neoglycyrol] | – | 113.3%
40 | CC(C)=CCc1cc2c(cc1O)oc(=O)c1c3ccc(O)cc3oc21 [Psoralidin] | – | 0%
41 | Cc1c(C)c2c(c(C)c1O)CC[C@@](C)(CCCC(C)CCCC(C)CCCC(C)C)O2 (stereo in doubt) [rel-α-Vitamin E] | – | 5.5%
42 | CC1(C)CC[C@]2(C(=O)O[C@@H]3O[C@H](CO)[C@@H](O)[C@H](O)[C@H]3O)CC[C@]3(C)C(=CC[C@@H]4[C@@]5(C)CC[C@H](O[C@@H]6O[C@H](C(=O)O)[C@@H](O[C@@H]7O[C@@H](CO)[C@H](O)[C@H]7O)[C@H](O)[C@H]6O)C(C)(C)[C@@H]5CC[C@]43C)[C@@H]2C1 [Araloside A] | – | 1.5%
43 | COc1cc2oc(-c3ccccc3)cc(=O)c2c(OC)c1OC [5,6,7-Trimethoxyflavone] | – | 0.1%
44 | COc1c(C)c2c(c(O)c1C/C=C(\C)CCC(=O)O)C(=O)OC2 [Mycophenolic acid] | – | 36.2%

Row | SMILES | OC43 Inhibition rate (OC43 Inhibition rate, 24 h) | OC43 Inhibition rate
45 | COc1cc(-c2c3c(c(O)c4cc5c(cc24)OCO5)COC3=O)cc(OC)c1OC [Tetradehydropodophyllotoxin] | – | 1%
46 | COC(=O)CC/C(C)=C/Cc1c(O)c2c(c(C)c1OC)COC2=O [Methyl mycophenolate] | – | 61.8%
47 | O=C(O)c1cn[nH]c1 [4-Carboxypyrazole] | – | 0.1%
48 | C=C(C(=O)O)[C@@H]1CC[C@@H](C)[C@@H]2CCC(C)=C[C@@H]21 [Artemisic acid] | – | 4.6%
49 | Cc1ncc(C[n+]2csc(CCO)c2C)c(N)n1 [Thiamine monochloride] | 2.4% | –
50 | C[S@@+]([O-])CCCCN=C=S [(R)-sulforaphane] | – | 71.2%
51 | CC1=CCCC(C)(C)[C@H]1/C=C/C(C)=C/C=C/C(C)=C/C=C/C=C(C)/C=C/C=C(C)/C=C/C1=C(C)CCCC1(C)C [α-Carotene] | – | 19.1%
52 | O=c1ccc2nccc3c4ccccc4n1c23 [Canthin-6-one] | – | -0.9%
53 | O=C(/C=C/c1ccc(O)c(O)c1)O[C@H]1[C@H](O)C[C@](O)(C(=O)O)C[C@H]1OC(=O)/C=C/c1ccc(O)c(O)c1 [3,4-Dicaffeoylquinic acid] | – | 6.5%
54 | C[N+](C)(C)[O-] [Trimethylamine N-oxide (dihydrate)] | -1.8% | –
55 | CC(C)C[C@H](NC(=O)[C@@H](O)[C@H](N)Cc1ccccc1)C(=O)O [Bestatin] | 1.8% | –
56 | O=C1C[C@@H](c2ccc(O)c(O)c2)Oc2cc(O)cc(O)c21 [Eriodictyol] | – | 0.2%
57 | COc1cc(O)c(CC=C(C)C)c2c1C(=O)C[C@@H](c1ccc(O)cc1)O2 [(2S)-Isoxanthohumol] | – | 48.2%
58 | O=C1C[C@@H](c2ccc(O)c(O)c2)Oc2c1ccc(O[C@@H]1O[C@H](CO)[C@@H](O)[C@H](O)[C@H]1O)c2O [Flavanomarein] | – | -5.7%
59 | O=C1C[C@@H](c2ccc(O)cc2)Oc2cc(O)ccc21 [Liquiritigenin] | – | 0.2%
60 | CC(C)=CCc1cc2c(cc1O)O[C@H](c1ccc(O)cc1)CC2=O [Bavachin] | – | 66.9%
61 | CC(C)=CCc1c(O)cc2c(c1O)C(=O)C[C@@H](c1ccc(O)cc1)O2 [(2S)-6-Prenylnaringenin] | – | 54.9%
62 | COc1cc2c(cc1CC=C(C)C)C(=O)C[C@@H](c1ccc(O)cc1)O2 [Bavachinin] | – | 20.3%
63 | CC(C)=CCc1cc([C@@H]2CC(=O)c3ccc(O)c(CC=C(C)C)c3O2)ccc1O [Glabrol] | – | 55.6%
64 | COc1cc(O)c(CC=C(C)C)c2c1C(=O)CC(c1ccc(O)cc1)O2 (stereo not shown) [Isoxanthohumol] | – | 30.2%
